# Inconclusive results are not listed. Activity calls are given as the source filed them. Rule for the calls: active = hit-call score of the fitted dose curve at least 0.9, where 1 is the maximum; inconclusive = response in the unintended direction; inactive = score below 0.9.
# Tests used:
# [1] = target: human Adenosine A1 Receptor (AdoRA1), ADORA1 (gene 134) (UniProt P30542); experiment: NVS_GPCR_hAdoRA1: NovaScreen (NVS) G Protein-Coupled Receptor Assay for human Adenosine A1 Receptor (AdoRA1) (AID 2283254)
# In short: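 Radioligand competition binding on human cortical membranes, 1 h after compound addition; bound radioactivity read by filtration and scintillation counting. Loss of signal versus DMSO baseline scored as displacement; primary screen duplicate at 25 uM, actives retested in concentration series.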
# [2] = target: human Adenosine A2a Receptor (AdoRA2a), ADORA2A (gene 135) (UniProt P29274); experiment: NVS_GPCR_hAdoRA2a: NovaScreen (NVS) G Protein-Coupled Receptor Assay for human Adenosine A2a Receptor (AdoRA2a) (AID 2283256)
# In short: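 Radioligand displacement on HEK293-derived membrane protein, cell-free; filter-based scintillation counting 1.5 hours after dosing, loss of signal vs DMSO. Single-point duplicate screen at 25 uM, actives retested in concentration series.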
# [3] = target: human Dopamine Receptor D4.4 (DRD4.4), DRD4 (gene 1815) (UniProt P21917); experiment: NVS_GPCR_hDRD4.4: NovaScreen (NVS) G Protein-Coupled Receptor Assay for human Dopamine Receptor D4.4 (DRD4.4) (AID 2283264)
# In short: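 Radioligand displacement on human DRD4.4 from CHO-derived membranes, 1 hour incubation, bound counts read by filtration and scintillation. Primary screen in duplicate at 25 uM; actives followed up in concentration series.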
# [4] = target: human Serotonin, 5-Hydroxytryptamine Receptor 5A (5HT5A), HTR5A (gene 3361) (UniProt P47898); experiment: NVS_GPCR_h5HT5A: NovaScreen (NVS) G Protein-Coupled Receptor Assay for human Serotonin, 5-Hydroxytryptamine Receptor 5A (5HT5A) (AID 2283251)
# In short: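 Cell-free radioligand displacement binding on HEK293-derived membrane protein, 1 h incubation, filter-based scintillation counting. Primary screen in duplicate at 25 uM, actives followed in concentration series; loss of signal fitted versus DMSO.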
# [5] = target: human Dopamine Receptor D2 (DRD2), DRD2 (gene 1813) (UniProt P14416); experiment: NVS_GPCR_hDRD2s: NovaScreen (NVS) G Protein-Coupled Receptor Assay for human Dopamine Receptor D2 (DRD2) (AID 2283266)
# In short: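 Radioligand displacement used human DRD2 membranes extracted from CHO cells and was read by filter-based scintillation counting after 1.5 hours. Primary screening was in duplicate at 25 uM. Loss of signal versus DMSO was fitted, with concentration series in follow-up.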
# [6] = target: D(1A) dopamine receptor (Homo sapiens) (UniProt P21728); experiment: NVS_GPCR_hDRD1: NovaScreen (NVS) G Protein-Coupled Receptor Assay for human Dopamine Receptor D1 (DRD1) (AID 2283269)
# In short: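 Cell-free competition with radioligand, filter-trapped and scintillation-counted 1 h post-dose, using HEK293-derived human D1 preparation. Duplicate single-point testing at 25 uM first, then concentration series for actives; DMSO served as baseline, loss-of-signal scored.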
# [7] = target: human Serotonin, 5-Hydroxytryptamine Receptor 6 (5HT6), HTR6 (gene 3362) (UniProt P50406); experiment: NVS_GPCR_h5HT6: NovaScreen (NVS) G Protein-Coupled Receptor Assay for human Serotonin, 5-Hydroxytryptamine Receptor 6 (5HT6) (AID 2283253)
# In short: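 Radioligand binding to 5HT6 in HEK293-derived membranes, cell-free, 1 h after dosing; bound ligand measured by filter-based scintillation counting. Primary screen in duplicate at 25 uM; actives retested in concentration series.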
# [8] = target: human Adrenergic, Beta 1 Receptor (Adrb1), ADRB1 (gene 153) (UniProt P08588); experiment: NVS_GPCR_hAdrb1: NovaScreen (NVS) G Protein-Coupled Receptor Assay for human Adrenergic, Beta 1 Receptor (Adrb1) (AID 2283258)
# In short: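 Cell-free radioligand displacement on receptor from human neuroepithelioma cells; 2 h after dosing, filter-based scintillation counting. Primary screen in duplicate at 25 uM, actives retested in concentration series; loss of signal vs DMSO baseline.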
# [9] = target: Beta-2 adrenergic receptor (Homo sapiens) (UniProt P07550); experiment: NVS_GPCR_hAdrb2: NovaScreen (NVS) G Protein-Coupled Receptor Assay for human Adrenergic, Beta 2 Receptor (Adrb2) (AID 2283261)
# In short: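 Filter-based radioligand binding using receptor prepared from CHO cells, 1 h incubation, scintillation counting. Primary screen in duplicate at 25 uM, actives retested in concentration series; loss of binding relative to DMSO.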
# [10] = target: human Adrenergic, Beta 3 Receptor (Adrb3), ADRB3 (gene 155) (UniProt P13945); experiment: NVS_GPCR_hAdrb3: NovaScreen (NVS) G Protein-Coupled Receptor Assay for human Adrenergic, Beta 3 Receptor (Adrb3) (AID 2283262)
# In short: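 Membranes from SK-N-MC cells pretreated with isoproterenol and 8-bromo-cAMP were used in a radioligand competitive displacement binding assay. Binding was read by filter-based scintillation counting 1 hour after dosing. Primary screening was in duplicate at 25 uM, with concentration series in follow-up.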
# [11] = target: human Serotonin, 5-Hydroxytryptamine Receptor 7 (5HT7), HTR7 (gene 3363) (UniProt P34969); experiment: NVS_GPCR_h5HT7: NovaScreen (NVS) G Protein-Coupled Receptor Assay for human Serotonin, 5-Hydroxytryptamine Receptor 7 (5HT7) (AID 2283255);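 note: hits reduce specific radioligand binding relative to DMSO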
# In short: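 Radioligand displacement on membranes from CHO cells expressing human 5HT7, 1 h incubation, filter-based scintillation counting. Primary screen used a single 25 uM concentration in duplicate; actives were followed up in concentration series.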
# [12] = tested on: guinea pig Muscarinic, Peripheral (Mperiperal) Receptor, Non-selective Binding, gene 100379235; experiment: NVS_GPCR_gMPeripheral_NonSelective: NovaScreen (NVS) G Protein-Coupled Receptor Assay for guinea pig Muscarinic, Peripheral (Mperiperal) Receptor, Non-selective Binding (AID 2283250)
# In short: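 Guinea pig bladder membranes, radioligand binding read 1 h after dosing by filter scintillation counting; loss of signal vs DMSO. Primary duplicate screen at 25 uM, then concentration-response up to 50 uM.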
# [13] = target: guinea pig Opioid, Kappa 1 Receptor (OpiateK), OPRK1 (gene 100135587) (UniProt P41144); experiment: NVS_GPCR_gOpiateK: NovaScreen (NVS) G Protein-Coupled Receptor Assay for guinea pig Opioid, Kappa 1 Receptor (OpiateK) (AID 2283252);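 note: radioligand displacement from kappa opioid receptor in guinea pig cerebellar membranes; active means reduced radioligand binding relative to DMSO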
# In short: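 Guinea pig cerebellar membranes were incubated with a radioligand for 2 h after compound addition; bound radioactivity was read by filter-based scintillation counting. Loss of specific binding relative to DMSO baseline defined activity; primary screen at 25 uM in duplicate.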
# [14] = target: human Adrenergic, Alpha 2c Receptor (Adra2C), ADRA2C (gene 152) (UniProt P18825); experiment: NVS_GPCR_hAdra2C: NovaScreen (NVS) G Protein-Coupled Receptor Assay for human Adrenergic, Alpha 2c Receptor (Adra2C) (AID 2283259)
# In short: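 Radioligand binding on Sf9-expressed receptor membranes, 1 h after chemical dosing, filter-based scintillation read-out. Loss of binding fitted positively versus DMSO; primary duplicate screen at 25 uM, actives retested in concentration series.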
# [15] = target: human Endothelin Receptor Type A (ETA), EDNRA (gene 1909) (UniProt P25101); experiment: NVS_GPCR_hETA: NovaScreen (NVS) G Protein-Coupled Receptor Assay for human Endothelin Receptor Type A (ETA) (AID 2283265)
# In short: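 Cell-free radioligand displacement using SH-SY5Y-derived protein, 3 h incubation, filter-based scintillation counting. Primary screen in duplicate at 25 uM; actives then run in concentration-response up to 50 uM; loss of binding fitted versus DMSO.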
# [16] = target: human Endothelin Receptor Type B (ETB), EDNRB (gene 1910) (UniProt P24530); experiment: NVS_GPCR_hETB: NovaScreen (NVS) G Protein-Coupled Receptor Assay for human Endothelin Receptor Type B (ETB) (AID 2283267)
# In short: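 Human astrocytoma cell membranes; radioligand competitive binding read by filter scintillation counting 4 hours after dosing. Single-concentration duplicate screen at 25 uM, then singleton concentration-response up to 50 uM; loss of signal versus DMSO.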
# [17] = target: Muscarinic acetylcholine receptor M1 (Homo sapiens) (UniProt P11229); experiment: NVS_GPCR_hM1: NovaScreen (NVS) G Protein-Coupled Receptor Assay for human Muscarinic, M1 Receptor (AID 2283270)
# In short: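 Cell-free radioligand displacement using membrane protein extracted from CHO cells, read by filter-based scintillation counting 1 h after dosing. Loss of bound signal fitted versus DMSO; primary screen single concentration 25 uM in duplicate, actives followed by concentration series.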
# [18] = target: human Adrenergic, Alpha 2A Receptor (Adra2A), ADRA2A (gene 150) (UniProt P08913); experiment: NVS_GPCR_hAdra2A: NovaScreen (NVS) G Protein-Coupled Receptor Assay for human Adrenergic, Alpha 2A Receptor (Adra2A) (AID 2283257)
# In short: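 Radioligand filter-binding was run on HT29-derived membranes, cell-free, read by scintillation counting 1 h after dosing. Primary screening was in duplicate at 25 uM, with concentration series in follow-up. Loss of signal versus DMSO indicates displacement.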
# [19] = target: Type-1 angiotensin II receptor (Homo sapiens) (UniProt P30556); experiment: NVS_GPCR_hAT1: NovaScreen (NVS) G Protein-Coupled Receptor Assay for human Angiotensin II receptor type 1 (AT1) (AID 2283263)
# In short: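 Membranes from KAN-TS cells; radioligand competitive displacement, 3 h, filtration and scintillation counting. Single-point duplicate screen at 25 uM, then concentration-response up to 50 uM for hits; loss of signal fitted versus DMSO.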
# [20] = target: human Histamine 1 Receptor (H1), HRH1 (gene 3269) (UniProt P35367); experiment: NVS_GPCR_hH1: NovaScreen (NVS) G Protein-Coupled Receptor Assay for human Histamine 1 Receptor (H1) (AID 2283268)
# In short: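 Cell-free radioligand displacement at human H1 receptor, 1 h, filter scintillation counting; primary screen 25 uM in duplicate, hits in concentration series; loss of binding fitted vs DMSO.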
# Sequence of human Serotonin, 5-Hydroxytryptamine Receptor 6 (5HT6), HTR6 (gene 3362) (P50406 whole entry, looked up): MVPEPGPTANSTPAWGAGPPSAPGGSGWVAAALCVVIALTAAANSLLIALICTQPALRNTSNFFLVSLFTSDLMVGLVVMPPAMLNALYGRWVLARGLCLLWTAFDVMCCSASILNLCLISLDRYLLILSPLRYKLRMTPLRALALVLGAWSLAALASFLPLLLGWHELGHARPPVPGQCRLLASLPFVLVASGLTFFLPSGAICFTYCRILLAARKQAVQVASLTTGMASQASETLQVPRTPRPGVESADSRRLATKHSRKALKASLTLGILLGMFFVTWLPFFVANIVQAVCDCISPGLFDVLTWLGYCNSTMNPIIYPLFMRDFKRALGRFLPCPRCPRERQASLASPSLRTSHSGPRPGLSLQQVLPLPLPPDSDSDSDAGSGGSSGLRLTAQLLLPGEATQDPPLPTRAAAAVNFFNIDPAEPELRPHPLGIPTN
# Sequence of human Dopamine Receptor D4.4 (DRD4.4), DRD4 (gene 1815) (P21917 whole entry, looked up): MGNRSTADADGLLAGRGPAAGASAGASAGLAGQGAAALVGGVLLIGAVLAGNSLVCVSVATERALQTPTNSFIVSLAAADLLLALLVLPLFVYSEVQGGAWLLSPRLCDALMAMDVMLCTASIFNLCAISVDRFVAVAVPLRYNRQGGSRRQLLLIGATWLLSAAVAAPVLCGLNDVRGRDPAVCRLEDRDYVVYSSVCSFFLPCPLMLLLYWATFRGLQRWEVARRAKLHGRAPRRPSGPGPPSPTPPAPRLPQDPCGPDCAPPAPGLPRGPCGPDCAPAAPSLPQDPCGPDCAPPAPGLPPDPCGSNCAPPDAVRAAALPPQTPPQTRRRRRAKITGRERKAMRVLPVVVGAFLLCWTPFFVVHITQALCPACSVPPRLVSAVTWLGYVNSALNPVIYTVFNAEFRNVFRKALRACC
# Sequence of human Adrenergic, Beta 1 Receptor (Adrb1), ADRB1 (gene 153) (P08588 whole entry, looked up): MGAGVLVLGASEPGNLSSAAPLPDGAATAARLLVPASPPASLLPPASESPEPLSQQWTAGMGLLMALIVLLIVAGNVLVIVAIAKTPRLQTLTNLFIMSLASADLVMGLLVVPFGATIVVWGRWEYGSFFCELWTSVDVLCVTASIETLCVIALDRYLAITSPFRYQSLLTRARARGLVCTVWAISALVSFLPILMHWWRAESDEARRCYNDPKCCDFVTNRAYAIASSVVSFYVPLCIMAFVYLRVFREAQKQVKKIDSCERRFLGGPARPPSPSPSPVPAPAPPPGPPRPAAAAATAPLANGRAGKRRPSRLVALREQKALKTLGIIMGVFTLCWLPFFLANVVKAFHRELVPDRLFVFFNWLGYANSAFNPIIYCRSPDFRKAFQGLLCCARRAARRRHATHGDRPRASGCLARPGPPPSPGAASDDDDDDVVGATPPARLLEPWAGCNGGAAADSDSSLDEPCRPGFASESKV
# Sequence of D(1A) dopamine receptor (Homo sapiens) (P21728 whole entry, looked up): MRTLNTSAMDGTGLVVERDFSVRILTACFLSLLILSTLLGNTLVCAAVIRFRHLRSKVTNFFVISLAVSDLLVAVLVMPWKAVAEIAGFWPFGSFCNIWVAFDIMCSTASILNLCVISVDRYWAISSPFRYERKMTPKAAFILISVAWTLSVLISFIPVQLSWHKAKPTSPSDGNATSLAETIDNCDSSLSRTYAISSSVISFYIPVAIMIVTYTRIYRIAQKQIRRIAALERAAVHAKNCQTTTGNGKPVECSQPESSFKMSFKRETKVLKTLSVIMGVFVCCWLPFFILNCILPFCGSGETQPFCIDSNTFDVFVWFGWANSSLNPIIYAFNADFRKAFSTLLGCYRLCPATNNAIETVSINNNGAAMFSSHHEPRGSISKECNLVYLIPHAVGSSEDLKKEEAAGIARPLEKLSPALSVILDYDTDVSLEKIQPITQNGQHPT
# Sequence of human Adenosine A1 Receptor (AdoRA1), ADORA1 (gene 134) (P30542 whole entry, looked up): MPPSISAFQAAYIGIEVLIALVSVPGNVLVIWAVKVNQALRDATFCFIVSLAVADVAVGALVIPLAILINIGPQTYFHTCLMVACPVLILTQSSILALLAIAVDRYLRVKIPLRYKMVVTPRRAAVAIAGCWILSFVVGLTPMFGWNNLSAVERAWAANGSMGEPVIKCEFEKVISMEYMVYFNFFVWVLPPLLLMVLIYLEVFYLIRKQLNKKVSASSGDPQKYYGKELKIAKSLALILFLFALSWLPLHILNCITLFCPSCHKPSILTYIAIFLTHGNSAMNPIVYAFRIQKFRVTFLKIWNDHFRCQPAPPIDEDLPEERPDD
# Sequence of human Serotonin, 5-Hydroxytryptamine Receptor 7 (5HT7), HTR7 (gene 3363) (P34969 whole entry, looked up): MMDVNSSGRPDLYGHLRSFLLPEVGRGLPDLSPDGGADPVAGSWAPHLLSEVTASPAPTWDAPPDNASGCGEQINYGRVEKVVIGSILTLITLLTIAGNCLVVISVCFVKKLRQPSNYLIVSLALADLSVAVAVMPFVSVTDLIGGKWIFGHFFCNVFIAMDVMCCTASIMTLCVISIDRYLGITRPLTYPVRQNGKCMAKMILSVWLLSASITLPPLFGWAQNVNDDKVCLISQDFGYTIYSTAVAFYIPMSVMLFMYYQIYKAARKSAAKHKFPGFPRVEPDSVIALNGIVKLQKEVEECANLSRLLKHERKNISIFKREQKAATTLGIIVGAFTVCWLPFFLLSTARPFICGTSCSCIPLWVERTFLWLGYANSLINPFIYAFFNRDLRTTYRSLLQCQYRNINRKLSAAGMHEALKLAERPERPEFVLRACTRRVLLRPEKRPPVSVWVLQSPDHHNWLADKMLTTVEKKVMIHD
# Sequence of human Serotonin, 5-Hydroxytryptamine Receptor 5A (5HT5A), HTR5A (gene 3361) (P47898 whole entry, looked up): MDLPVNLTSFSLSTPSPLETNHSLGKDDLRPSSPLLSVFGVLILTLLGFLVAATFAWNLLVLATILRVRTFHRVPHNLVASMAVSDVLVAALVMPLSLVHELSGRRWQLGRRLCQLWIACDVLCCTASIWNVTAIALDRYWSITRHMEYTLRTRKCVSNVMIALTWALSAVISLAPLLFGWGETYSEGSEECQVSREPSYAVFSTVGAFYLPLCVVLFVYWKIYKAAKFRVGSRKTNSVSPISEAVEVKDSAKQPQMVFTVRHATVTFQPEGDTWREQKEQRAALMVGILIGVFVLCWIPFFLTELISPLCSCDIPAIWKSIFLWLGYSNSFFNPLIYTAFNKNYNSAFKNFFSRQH
# Sequence of Beta-2 adrenergic receptor (Homo sapiens) (P07550 whole entry, looked up): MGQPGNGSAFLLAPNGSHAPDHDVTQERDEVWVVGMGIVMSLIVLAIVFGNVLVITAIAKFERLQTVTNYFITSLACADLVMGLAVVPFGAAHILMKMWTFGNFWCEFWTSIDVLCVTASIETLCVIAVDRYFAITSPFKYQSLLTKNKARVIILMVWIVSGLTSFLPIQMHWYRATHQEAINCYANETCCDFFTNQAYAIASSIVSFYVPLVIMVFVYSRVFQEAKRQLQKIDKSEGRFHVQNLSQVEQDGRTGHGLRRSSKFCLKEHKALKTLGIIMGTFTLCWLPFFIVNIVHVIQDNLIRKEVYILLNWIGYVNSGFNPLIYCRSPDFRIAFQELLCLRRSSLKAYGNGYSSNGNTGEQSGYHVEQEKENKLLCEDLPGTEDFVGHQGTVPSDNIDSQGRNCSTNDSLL
# Sequence of human Dopamine Receptor D2 (DRD2), DRD2 (gene 1813) (P14416 whole entry, looked up): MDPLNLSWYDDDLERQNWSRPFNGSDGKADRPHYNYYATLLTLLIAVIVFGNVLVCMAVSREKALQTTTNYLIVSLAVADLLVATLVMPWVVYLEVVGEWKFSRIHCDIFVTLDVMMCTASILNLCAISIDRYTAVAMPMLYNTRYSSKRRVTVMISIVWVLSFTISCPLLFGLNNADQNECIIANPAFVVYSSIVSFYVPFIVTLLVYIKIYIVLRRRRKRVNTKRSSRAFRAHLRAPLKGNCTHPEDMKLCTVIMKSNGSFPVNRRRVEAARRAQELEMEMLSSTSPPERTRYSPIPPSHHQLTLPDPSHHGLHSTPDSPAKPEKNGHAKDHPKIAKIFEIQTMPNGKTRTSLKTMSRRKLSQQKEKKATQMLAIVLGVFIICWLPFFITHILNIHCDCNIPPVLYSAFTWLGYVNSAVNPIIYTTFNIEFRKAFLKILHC
# Sequence of human Adenosine A2a Receptor (AdoRA2a), ADORA2A (gene 135) (P29274 whole entry, looked up): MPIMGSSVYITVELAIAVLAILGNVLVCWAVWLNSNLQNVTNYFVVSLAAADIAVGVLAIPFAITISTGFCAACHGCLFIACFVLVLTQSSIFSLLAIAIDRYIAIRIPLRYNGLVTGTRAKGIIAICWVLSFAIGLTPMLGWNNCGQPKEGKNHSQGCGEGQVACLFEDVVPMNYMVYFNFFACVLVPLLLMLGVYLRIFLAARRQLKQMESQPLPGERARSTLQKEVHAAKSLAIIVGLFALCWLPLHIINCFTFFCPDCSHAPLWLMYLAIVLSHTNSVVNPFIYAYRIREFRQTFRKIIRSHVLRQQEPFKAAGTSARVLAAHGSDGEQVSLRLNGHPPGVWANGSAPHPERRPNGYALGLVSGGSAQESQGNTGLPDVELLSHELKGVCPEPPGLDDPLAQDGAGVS
# Sequence of guinea pig Opioid, Kappa 1 Receptor (OpiateK), OPRK1 (gene 100135587) (P41144 whole entry, looked up): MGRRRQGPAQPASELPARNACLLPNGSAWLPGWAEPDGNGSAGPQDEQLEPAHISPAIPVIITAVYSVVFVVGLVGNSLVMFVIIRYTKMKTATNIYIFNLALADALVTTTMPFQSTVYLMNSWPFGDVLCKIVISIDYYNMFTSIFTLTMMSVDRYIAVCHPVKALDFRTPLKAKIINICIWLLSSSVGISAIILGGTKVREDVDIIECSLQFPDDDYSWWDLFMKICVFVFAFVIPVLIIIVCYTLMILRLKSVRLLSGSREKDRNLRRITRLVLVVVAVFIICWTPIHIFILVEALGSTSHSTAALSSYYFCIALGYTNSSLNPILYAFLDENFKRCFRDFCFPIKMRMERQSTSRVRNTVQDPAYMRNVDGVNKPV
smiles,measurement,setting,value
O=c1c(O)c(-c2ccc(O)c(O)c2)oc2cc(O)cc(O)c12,outcome,[1],inactive
same,AC50,[2],11.8 µM (active)
same,outcome,[3],inactive
Nc1nc(N)c2nc(CNc3ccc(C(=O)N[C@@H](CCC(=O)O)C(=O)O)cc3)cnc2n1,AC50,[4],6.28 µM (active)
same,outcome,[3],inactive
same,AC50,[5],18.3 µM (active)
same,AC50,[6],38.9 µM (active)
Nc1ccccc1N,AC50,[2],0.975 µM (active)
NCCO,outcome,[7],inactive
NS(=O)(=O)c1cc2c(cc1Cl)NCNS2(=O)=O,outcome,[7],inactive
O=C(O)Cc1ccccc1Nc1c(Cl)cccc1Cl,outcome,[8],inactive
same,outcome,[9],inactive
same,outcome,[10],inactive
CC(C)c1ccc(C(=O)N=C(N)N)cc1S(C)(=O)=O,AC50,[11],8.17 µM (active)
Cc1cccc(C)c1O,outcome,[9],inactive
COc1cc(-c2nc(NC(=O)c3cc4cc(C)cc(C)c4n3CC(=O)O)sc2CCC2CCCCC2)c(OC)cc1Cl,outcome,[4],inactive
Cc1ccccc1Cl,outcome,[10],inactive
CCOc1ccc2c(c1)C(C)=CC(C)(C)N2,outcome,[2],inactive
CN1CCN(Cc2cc(-c3ccc4[nH]c(=O)oc4c3)co2)[C@@H](c2ccc(F)cc2)C1,outcome,[12],inactive
same,AC50,[4],9.14 µM (active)
same,outcome,[13],inactive
same,AC50,[7],2.5 µM (active)
same,AC50,[11],15.6 µM (active)
same,AC50,[8],22 µM (active)
same,AC50,[14],10.5 µM (active)
same,AC50,[3],14.2 µM (active)
same,outcome,[5],inactive
same,AC50,[6],5.7 µM (active)
CCCCc1ccc2c(n1)[C@@H](c1ccc(OC)cc1C[C@H](C)C(=O)O)[C@H](C(=O)O)[C@H]2c1ccc2c(c1)OCO2,AC50,[15],0.00472 µM (active)
same,AC50,[16],0.00361 µM (active)
C=CCOC(=O)c1ccccc1C(=O)OCC=C,outcome,[1],inactive
Cc1ccc2ncccc2c1,outcome,[8],inactive
NCC1(Cc2noc(=O)[nH]2)CCCCC1,outcome,[15],inactive
same,outcome,[16],inactive
Cc1nc(-c2ccc3c(c2)CCN(CCC2CCC(NC(=O)/C=C/c4ccc(F)cc4)CC2)CC3)no1 (centres undefined),AC50,[12],0.483 µM (active)
same,AC50,[13],0.262 µM (active)
same,outcome,[5],inactive
same,AC50,[17],0.148 µM (active)
CCCCC(CC)COC(=O)CC(C(=O)OCC(CC)CCCC)S(=O)(=O)O (centres undefined),AC50,[12],25 µM (active)
same,AC50,[4],7.45 µM (active)
same,AC50,[7],36.6 µM (active)
same,AC50,[1],20.7 µM (active)
same,AC50,[11],6.08 µM (active)
same,AC50,[2],25 µM (active)
same,outcome,[18],inactive
same,AC50,[8],6.35 µM (active)
same,AC50,[14],7.47 µM (active)
same,AC50,[9],14.6 µM (active)
same,AC50,[19],17.7 µM (active)
same,AC50,[3],10.5 µM (active)
same,AC50,[5],16.5 µM (active)
same,AC50,[20],35.5 µM (active)
same,AC50,[6],7.29 µM (active)
same,AC50,[17],34.6 µM (active)

# Reference: PubChem BioAssay (EPA / NIEHS)
